Test results from PubChem BioAssay (NCATS).
Records with an inconclusive call do not appear. A call without a number means that no potency is given here. Calls of active or inactive are those of the source. The call rests on the fitted dose curve; in most records, active means well fitted curve in the direction sought with a large enough effect; inconclusive means small, poorly fitted or top-dose-only effect, or another doubt; inactive means no such curve, though single readings can be large; an effect the other way counts as inactive or inconclusive.

Tests used:
[1] = qHTS assay to identify small molecule inhibitors of chordoma cells - UCH-1 (AID 1259355); further: nearly all actives have a fitted effect of over 55% in size; on potency: series mostly up to about 46 µM
Outline: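 800 cells/well, overnight attach; compounds pinned at 15 concs, then auranofin/camptothecin/doxorubicin/rubitecan/topotecan combo added; 48hr 37 C, 5% CO2; CellTiter-Glo, 30min RT, luminescence.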

[2] = qHTS assay to identify small molecule inhibitors of chordoma cells - UCH-2 (AID 1259356)
[3] = P-glycoprotein substrates identified in KB-8-5-11 adenocarcinoma cell line, qHTS therapeutic library screen (AID 1346987); further: nearly all actives have a fitted effect of over 65% in size
Outline: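 Human cervical adenocarcinoma KB-8-5-11 cells, selected in colchicine to over-express P-gp and assayed without it, were exposed for 72 h to titrated compounds. An ATP-based luminescent viability signal gave AC50.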
Potency means the concentration at half of the fitted maximal effect.

**Q.** Which Potency [1] does the source give for `Cc1ccccc1-n1c(C)nc2ccccc2c1=O` here?
**A.** inactive

**Q.** And the Potency [2]?
**A.** inactive

**Q.** With `CC[C@H]1[C@@H]2C[C@H]3[C@@H]4N(C)c5ccccc5[C@]45C[C@@H](C2[C@H]5O)N3[C@@H]1O` (stereo partly drawn) as the molecule, how does the Potency [1] read?
**A.** inactive

**Q.** What about the Potency [2] of the same molecule?
**A.** inactive

**Q.** For `CC(=O)OO`, which Potency [1] is on record?
**A.** inactive

**Q.** And the Potency [2]?
**A.** inactive

**Q.** For `C[C@]12CC[C@H]3[C@@H](CCC4=C(Cl)C(=O)CC[C@@]43C)[C@@H]1CC[C@@H]2O`, which Potency [1] is on record?
**A.** inactive

**Q.** What about the Potency [2] of the same molecule?
**A.** inactive

**Q.** What about the Potency [3] of the same molecule?
**A.** 13 µM (active)

**Q.** With `CCCCCCC(=O)O[C@H]1CC[C@H]2[C@@H]3CC[C@H]4CC(=O)C=C(C)[C@]4(C)[C@H]3CC[C@]12C` as the molecule, how does the Potency [1] read?
**A.** inactive

**Q.** What about the Potency [2] of the same molecule?
**A.** inactive

**Q.** Which Potency [1] does the source give for `c1cc2c(c(NC3=NCCN3)c1)CCCC2` here?
**A.** inactive

**Q.** What about the Potency [2] of the same molecule?
**A.** inactive

**Q.** What about the Potency [3] of the same molecule?
**A.** inactive

**Q.** What does the source list for `CC(=O)OC1CN2CCC1CC2` (stereo not drawn)?
**A.** Potency [1]: inactive; Potency [2]: inactive

**Q.** Which Potency [1] does the source give for `CCN(CC)C(=O)/C(Cl)=C(\C)OP(=O)(OC)OC` here?
**A.** inactive

**Q.** What about the Potency [2] of the same molecule?
**A.** inactive

**Q.** For `CN1[C@H]2CC[C@@H]1[C@@H](C(=O)O)[C@@H](OC(=O)c1ccccc1)C2`, which Potency [1] is on record?
**A.** inactive

**Q.** And the Potency [2]?
**A.** inactive

**Q.** With `CC(=O)O[C@H]1C[C@H](O[C@H]2[C@@H](O)C[C@H](O[C@H]3[C@@H](O)C[C@H](O[C@H]4CC[C@@]5(C)[C@H](CC[C@@H]6[C@@H]5C[C@@H](O)[C@]5(C)[C@@H](C7=CC(=O)OC7)CC[C@]65O)C4)O[C@@H]3C)O[C@@H]2C)O[C@H](C)[C@H]1O[C@@H]1O[C@H](CO)[C@@H](O)[C@H](O)[C@H]1O` as the molecule, how does the Potency [1] read?
**A.** 0.251 µM (active)

**Q.** And the Potency [2]?
**A.** 0.146 µM (active)

**Q.** And the Potency [3]?
**A.** 0.206 µM (active)

**Q.** Which Potency [1] does the source give for `O=C(CCl)c1ccc(Oc2ccc(C(=O)CCl)cc2)cc1` here?
**A.** inactive

**Q.** What about the Potency [2] of the same molecule?
**A.** inactive

**Q.** And the Potency [3]?
**A.** inactive

**Q.** With `C[C@]12CC[C@H]3[C@@H](CCC4=C(O)C(=O)CC[C@@H]43)[C@@H]1CC[C@@H]2OC(=O)CCC1CCCC1` as the molecule, how does the Potency [1] read?
**A.** inactive

**Q.** And the Potency [2]?
**A.** inactive

**Q.** Which Potency [1] does the source give for `C[C@@H](CO)NC(=O)[C@@H]1C=C2c3cccc4[nH]cc(c34)C[C@H]2N(C)C1` here?
**A.** inactive

**Q.** What about the Potency [2] of the same molecule?
**A.** inactive

**Q.** What does the source list for `Oc1cccc[c]1[Hg][Cl]`?
**A.** Potency [1]: 15.8 µM [with auranofin plus four topoisomerase inhibitors] (active); Potency [2]: 13 µM (active); Potency [3]: 5.17 µM (active)

**Q.** For `C=C[C@H]1CN2CC[C@H]1C[C@H]2[C@H](OC(=O)OCC)c1ccnc2ccc(OC)cc12`, which Potency [1] is on record?
**A.** inactive

**Q.** What about the Potency [2] of the same molecule?
**A.** inactive

**Q.** Which results are given for `Cc1cccc(C(C)c2cnc[nH]2)c1C` (stereo not drawn)?
**A.** Potency [1]: inactive; Potency [2]: inactive; Potency [3]: inactive

**Q.** What does the source list for `CC1(C)[C@H](C=C(Cl)Cl)[C@H]1C(=O)OCc1c(F)c(F)cc(F)c1F`?
**A.** Potency [1]: inactive; Potency [2]: inactive; Potency [3]: inactive

**Q.** For `CCC1C(C)=NN=C(c2ccc(OC)c(OC)c2)c2cc(OC)c(OC)cc21` (stereo not drawn), which Potency [1] is on record?
**A.** inactive

**Q.** What about the Potency [2] of the same molecule?
**A.** inactive

**Q.** Which Potency [1] does the source give for `O=[N+]([O-])c1cc(I)c(O)c(I)c1` here?
**A.** inactive

**Q.** What about the Potency [2] of the same molecule?
**A.** inactive

**Q.** With `NCC(O)c1cccc(O)c1` (stereo not drawn) as the molecule, how does the Potency [1] read?
**A.** inactive

**Q.** What about the Potency [2] of the same molecule?
**A.** inactive

**Q.** What about the Potency [3] of the same molecule?
**A.** inactive

**Q.** Which results are given for `O=C(C[C@@H]1NCCC[C@H]1O)Cn1cnc2cc(Br)c(Cl)cc2c1=O`?
**A.** Potency [1]: inactive; Potency [2]: inactive; Potency [3]: inactive

**Q.** What does the source list for `CCC(C)(S(=O)(=O)CC)S(=O)(=O)CC`?
**A.** Potency [1]: inactive; Potency [2]: inactive

**Q.** With `CNC(=O)Oc1ccccc1C(=O)Nc1ccccc1` as the molecule, how does the Potency [1] read?
**A.** inactive

**Q.** And the Potency [2]?
**A.** inactive

**Q.** Which Potency [1] does the source give for `O=C1CCCCC1CN1CCCCC1` (stereo not drawn) here?
**A.** inactive

**Q.** What about the Potency [2] of the same molecule?
**A.** inactive

**Q.** And the Potency [3]?
**A.** inactive

**Q.** For `CCCC(C)C1(CC)C(=O)NC(=O)NC1=O` (stereo not drawn), which Potency [1] is on record?
**A.** inactive

**Q.** And the Potency [2]?
**A.** inactive

**Q.** For `CNC(C)C(O)c1ccc(O)cc1` (stereo not drawn), which Potency [1] is on record?
**A.** inactive

**Q.** What about the Potency [2] of the same molecule?
**A.** inactive

**Q.** What about the Potency [3] of the same molecule?
**A.** inactive

**Q.** Which Potency [1] does the source give for `CN1c2ccccc2C(NCCCCCCC(=O)O)c2ccc(Cl)cc2S1(=O)=O` (stereo not drawn) here?
**A.** inactive

**Q.** And the Potency [2]?
**A.** inactive

**Q.** What does the source list for `Cn1sc(Cl)cc1=O`?
**A.** Potency [1]: inactive; Potency [2]: inactive

**Q.** Which Potency [1] does the source give for `CCNC(C)Cc1cccc(C(F)(F)F)c1` (stereo not drawn) here?
**A.** inactive

**Q.** What about the Potency [2] of the same molecule?
**A.** inactive

**Q.** For `O=C1CN=C(c2ccccc2)c2cc(Cl)ccc2N1CC1CC1`, which Potency [1] is on record?
**A.** inactive

**Q.** And the Potency [2]?
**A.** inactive

**Q.** With `CCC(=O)O[C@]1(c2ccccc2)CCN(C)C[C@H]1C` as the molecule, how does the Potency [1] read?
**A.** inactive

**Q.** And the Potency [2]?
**A.** inactive

**Q.** What about the Potency [3] of the same molecule?
**A.** inactive

**Q.** Which results are given for `O=S(=O)(O)c1cc(O)ccc1O`?
**A.** Potency [1]: inactive; Potency [2]: inactive; Potency [3]: inactive

**Q.** Which results are given for `c1ccc(C2(N3CCCC3)CCCCC2)cc1`?
**A.** Potency [1]: inactive; Potency [2]: inactive

**Q.** For `COc1ccc2c3c1O[C@H]1[C@@H](O)C=C[C@H]4[C@@H](C2)NCC[C@@]341`, which Potency [1] is on record?
**A.** inactive

**Q.** And the Potency [2]?
**A.** inactive

**Q.** Which Potency [1] does the source give for `Clc1ccc(C(Cn2ccnc2)OCc2csc3c(Cl)cccc23)c(Cl)c1` (stereo not drawn) here?
**A.** inactive

**Q.** What about the Potency [2] of the same molecule?
**A.** inactive

**Q.** For `CC(=O)[C@H]1CC[C@H]2[C@@H]3CC[C@@H]4C[C@H](O)CC[C@]4(C)[C@H]3CC[C@]12C`, which Potency [1] is on record?
**A.** inactive

**Q.** And the Potency [2]?
**A.** inactive

**Q.** With `CCC/C=C/C=C/C(=O)O[C@H]1/C(=C/C(=O)OC)C[C@H]2C[C@H]([C@@H](C)O)OC(=O)C[C@H](O)C[C@@H]3C[C@H](OC(C)=O)C(C)(C)[C@](O)(C[C@@H]4C/C(=C/C(=O)OC)C[C@H](/C=C/C(C)(C)[C@]1(O)O2)O4)O3` as the molecule, how does the Potency [1] read?
**A.** inactive

**Q.** What about the Potency [2] of the same molecule?
**A.** inactive

**Q.** What about the Potency [3] of the same molecule?
**A.** inactive

**Q.** Which results are given for `CCC1(C)CC(=O)NC(=O)C1`?
**A.** Potency [1]: inactive; Potency [2]: inactive; Potency [3]: inactive

**Q.** With `CNc1ccc(C(=O)CC(O)CCC(C)C2OC(=O)CC(O)CC(=O)CC(O)CC(O)CC(O)CC(O)CC3(O)CC(O)C(C(=O)OC)C(CC(O[C@@H]4O[C@H](C)[C@@H](O)[C@H](N)[C@@H]4O)/C=C/C=C/C=C/C=C/C=C/C=C/C=C/C2C)O3)cc1` (stereo partly drawn) as the molecule, how does the Potency [1] read?
**A.** inactive

**Q.** What about the Potency [2] of the same molecule?
**A.** inactive

**Q.** What about the Potency [3] of the same molecule?
**A.** inactive

**Q.** Which results are given for `CN1CCCC(=C(c2cccs2)c2cccs2)C1`?
**A.** Potency [1]: inactive; Potency [2]: inactive; Potency [3]: inactive

**Q.** Which results are given for `CC(=O)Oc1ccc2c3c1O[C@H]1[C@@H](OC(C)=O)C=C[C@H]4[C@@H](C2)N(C)CC[C@@]341`?
**A.** Potency [1]: inactive; Potency [2]: inactive; Potency [3]: inactive

**Q.** For `CN(C)[C@@H]1C(=O)C(C(N)=O)=C(O)[C@@]2(O)C(=O)C3=C(O)c4c(O)ccc(Cl)c4[C@@](C)(O)[C@H]3C[C@@H]12`, which Potency [1] is on record?
**A.** inactive

**Q.** What about the Potency [2] of the same molecule?
**A.** inactive

**Q.** What about the Potency [3] of the same molecule?
**A.** inactive
